Rows were chosen to be rich in hits. Some 3.5% of all compounds tested hit in one or more screens of this group.
GPR151 ag = activators of human GPR151, primary screen, cell-based, PathHunter beta-arrestin, luminescence; G-protein coupled receptor 151 (Homo sapiens), Q8TDV0; PathHunter beta-arrestin GPR151 cells; activation, % at 11.2 µM; hit rate 1% among 650,000; AID 1508602, 2020; in the data active means activation above about 4.9%
TEAD-YAP block = TEAD-YAP interaction inhibition, primary screen, TEAD-YAP interaction inhibitor project, luminescence, HEK-TIYL cells; hit rate 1.4% among 640,000; TEAD-Gal4/YAP UAS-luciferase luminescence; inhibition, % at 9.12 µM; in the data active means inhibition above about 32%
MITF inh = MITF inhibitors, primary screen, biochemical, AlphaScreen, human; Microphthalmia-associated transcription factor (Homo sapiens), O75030; AlphaScreen MITF homodimerization, bead proximity signal; inhibition, % at 2.6 µM; hit rate 0.91% among 650,000; AID 1259374, 2018; in the data active means inhibition above about 50%
FBW7 act = FBW7 E3 ligase activators, primary screen, biochemical, AlphaScreen, human; AlphaScreen FBW7–phospho-cyclin E peptide binding, activator screen; normalized activity (activation), % at 26.1 µM; AID 1259310, 2017; hit rate 0.13% among 650,000; in the data active means normalized activity above about 1.9%;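 further: purified mutant Fbw7 with reduced substrate affinity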
GPR151 confirm = GPR151 activators, triplicate retest, confirmation, cell-based, PathHunter beta-arrestin, luminescence; 6,700 tested, under 10 active; activation, % at 11.2 µM; shares compounds with GPR151 ag; GPR151 PathHunter beta-arrestin cells, 90 min; % of EA-reagent control over plate median;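 active means mean percent activation across replicates above the confirmation screen cutoff of 4.91%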
GPR119 counter = GPR119 activators in beta-arrestin cells, counter-screen for GPR151 activator project, cell-based, PathHunter beta-arrestin, luminescence, triplicate; shares compounds with GPR151 ag; activation, % at 11.2 µM; hit rate 0.3% among 6,700; 90 min; 0 = compound-well median, 100 = enzyme-acceptor control; AID 1508611, 2020;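 active means mean percent activation in the counterscreen above 29.09%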;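 further: counterscreen on off-target GPR119 to flag nonselective hits from the GPR151 activator screen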
Target sequence (Q8TDV5 whole entry, looked up): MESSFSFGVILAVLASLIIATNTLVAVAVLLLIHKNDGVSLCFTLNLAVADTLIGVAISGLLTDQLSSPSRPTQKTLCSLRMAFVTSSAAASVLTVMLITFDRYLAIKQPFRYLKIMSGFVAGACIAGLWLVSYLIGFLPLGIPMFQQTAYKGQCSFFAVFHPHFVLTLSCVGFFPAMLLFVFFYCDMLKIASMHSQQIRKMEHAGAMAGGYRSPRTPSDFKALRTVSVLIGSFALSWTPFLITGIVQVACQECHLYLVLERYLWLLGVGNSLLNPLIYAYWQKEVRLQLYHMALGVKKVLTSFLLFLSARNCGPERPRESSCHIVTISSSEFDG
Of the large screens only hits and unclear results are named; the others gave an inactive call (follow-up assays come after a bar, where shown); ! = not active in a repeat.

Cc1nc(C#N)c(N/N=C/C=C/c2ccccc2)o1	none
CN1CCN(Cc2ccc(NC(=O)NCc3cccc4ccccc34)cc2)CC1	GPR151 ag 7.0 | GPR151 confirm inactive | GPR119 counter inactive
N#Cc1c(NC(=O)c2nn3c(C(F)(F)F)cc(-c4cccs4)nc3c2Cl)sc2c1CCCC2	GPR151 ag 9.2 | GPR151 confirm inactive | GPR119 counter inactive
CC(=O)Nc1ccc(/C=N/NC(=O)Cc2ccccc2)cc1	none
O=S(=O)(c1ccc2oc(-c3ccc(Cl)cc3)nc2c1)c1ccc2oc(-c3ccc(Cl)cc3)nc2c1	GPR151 ag 5.7 | GPR151 confirm inactive | GPR119 counter inactive
Cc1c(C(=O)NC(=S)Nc2cccc(C(=O)O)c2)cccc1[N+](=O)[O-]	none
O=C(COC(=O)CCN1C(=O)c2cccc([N+](=O)[O-])c2C1=O)NCC(F)(F)F	GPR151 ag 6.0 | GPR151 confirm inactive | GPR119 counter inactive
O=C(C1CCCO1)N(c1ccc(Cl)cc1)C1C=CS(=O)(=O)C1 (stereo not given)	GPR151 ag 9.6 | GPR151 confirm inactive | GPR119 counter inactive
O=C(Nc1ccc(-c2csc(-c3ccccc3)n2)cc1)c1cc2cc(Br)ccc2oc1=O	none
O=C(Cn1cc2c(n1)CCCC2)NCCCN1CCN(C2CCCCC2)CC1	GPR151 ag 5.0 | GPR151 confirm inactive | GPR119 counter inactive
C[N+](C)(CCCC(=O)c1ccc(C(=O)CCC[N+](C)(C)Cc2ccccc2Cl)cc1)Cc1ccccc1Cl	GPR151 ag 5.8 | GPR151 confirm inactive | GPR119 counter inactive
Cc1cc(NC(=O)C(=O)NC(C)C)ccc1Br	GPR151 ag 6.4 | GPR151 confirm inactive | GPR119 counter inactive
O=C(N/N=C\c1ccc(Cl)cc1Cl)c1ccc([N+](=O)[O-])cc1	none
O=C(NC1CCN(Cc2ccccc2)CC1)c1csc(NCc2cccnc2)n1	GPR151 ag 5.0 | GPR151 confirm inactive | GPR119 counter inactive
CC(C)N(CCNc1ncnc2nc(Nc3nccc4ccccc34)[nH]c12)C(C)C	GPR151 ag 6.1 | GPR151 confirm inactive | GPR119 counter inactive
Cc1ccccc1CN1CCCN(C)CC1	none
FC(F)(F)c1ccc(Cn2cnc3c(NC4CCN(Cc5ccccc5)CC4)nc(Cl)nc32)cc1	none
Cc1ccc(C(=O)N2CCN(Cc3ccc4c(c3)OCO4)CC2)o1	GPR151 ag 10 | GPR151 confirm inactive | GPR119 counter inactive
c1nc(Nc2ccc(N3CCOCC3)cc2)c2[nH]c(NCCN3CCOCC3)nc2n1	none
COc1ccccc1N1CC(C(=O)Nc2nnc(SC3CCCC3)s2)CC1=O (stereo not given)	GPR151 ag 6.2 | GPR151 confirm inactive | GPR119 counter inactive
FC(F)(F)c1cccc(CNc2nc(N3CCOCC3)nc3nc[nH]c23)c1	none
CCOc1cccc(CN2CCN(Cc3ccc(F)cc3)C(CCO)C2)c1 (stereo not given)	none
CCOc1ccc(NC(=O)C2CC(=O)N(CC)C(=Nc3ccc(OC)cc3)S2)cc1 (stereo not given)	none
Cc1nnc(NC(=O)C(C)N2CCCC2)s1 (stereo not given)	GPR151 ag 14 | GPR151 confirm inactive | GPR119 counter inactive
COc1ccc(C(=O)Nc2ccc3c(c2)C(=O)N(C2CCCCC2)C3=O)cc1	GPR151 ag 5.5 | GPR151 confirm inactive | GPR119 counter inactive
O=C(NCc1ccccc1F)c1cc2cc(Br)ccc2oc1=O	GPR151 ag 5.9 | GPR151 confirm inactive | GPR119 counter inactive
Cc1cccc(NC(=O)CSc2nnc(NC(=O)COc3ccc(Cl)cc3)s2)c1	GPR151 ag 6.5 | GPR151 confirm inactive | GPR119 counter inactive
O=S(=O)(NCc1ccncc1)c1ccc(I)cc1	GPR151 ag 9.7, TEAD-YAP block 39.8 | GPR151 confirm inactive | GPR119 counter inactive
CCC(Nc1ccc(Br)cc1)C(=O)N/N=C/c1cc(OC)ccc1O (stereo not given)	none
O=C(O)CCCNCP(=O)(O)CCc1ccccc1	none
COC1=C(C#N)Cc2c([nH]c3ccccc23)C(=O)N1	none
CN(C)C(=O)CSc1nc2ccccc2n1CC(=O)NC(C)(C)C	none
O=C1NC(=O)/C(=C\c2ccc(OCc3ccccc3F)cc2)N1	none
O=C(c1nc2sccn2c1CNCC(c1cccnc1)N1CCOCC1)N1CCCC1 (stereo not given)	GPR151 ag 9.8 | GPR151 confirm inactive | GPR119 counter inactive
N#CC1=C(SCC(=O)Nc2ccccc2)NC(=O)CC1c1ccc(O)cc1 (stereo not given)	none
O=C(NN1C(=O)/C(=C\c2ccco2)SC1=S)c1ccccc1Cl	none
CCCNC(=O)c1csc(-c2c(C)nn(C)c2C)n1	GPR151 ag 5.2 | GPR151 confirm inactive | GPR119 counter inactive
CC(Oc1ccc(Cl)cc1Cl)C(=O)Nc1ccc(N(C)C)cc1 (stereo not given)	none
OCCC1CN(Cc2ccncc2)CCN1Cc1ccccc1F (stereo not given)	GPR151 ag 6.6 | GPR151 confirm inactive | GPR119 counter inactive
CSc1cccc(NC(=O)COc2ccc(S(=O)(=O)NC3CCCCC3)cc2)c1	GPR151 ag 5.3 | GPR151 confirm inactive | GPR119 counter inactive
Cc1ccc(Nc2nc(N3CCOCC3)c3ccccc3n2)cc1	none
O=C(Nc1nc(-c2ccc(I)cc2)cs1)C1CC1	GPR151 ag 5.9 | GPR151 confirm inactive | GPR119 counter inactive
Cn1cc(CNc2nncc(-c3ccc(Cl)cc3)n2)cn1	none
O=C(CN1CCC(O)CC1)N1c2ccccc2Sc2ccc(C(F)(F)F)cc21	GPR151 ag 8.4 | GPR151 confirm inactive | GPR119 counter inactive
COC(=O)c1ccccc1NC(=O)CN(c1ccccc1OC)S(C)(=O)=O	none
COc1ccc(CCNC(=O)c2ccnc(-c3csc4ccccc34)c2)cc1	none
CC(=O)c1cccc(-c2cnc3c(NCC4CC4)nccn23)c1	none
N#Cc1ccc(S(=O)(=O)NCCc2ccncc2)cc1	GPR151 ag 5.2 | GPR151 confirm inactive | GPR119 counter inactive
CCOC(=O)c1c(NC(=O)COC(=O)c2ccccc2[N+](=O)[O-])oc(C)c1C(C)=O	none
Cn1c(=O)c2c(nc(-n3ccnc3)n2Cc2ccc([N+](=O)[O-])cc2)n(C)c1=O	GPR151 ag 5.0 | GPR151 confirm inactive | GPR119 counter inactive
CC1=C(C(=O)OC2CCCC2)C(c2ccsc2)C2=C(CC(C)(C)CC2=O)N1 (stereo not given)	none
O=C(Cc1cccc2c(S(=O)O)cccc12)NC(c1ccccc1)c1ccccc1	GPR151 ag 6.8 | GPR151 confirm inactive | GPR119 counter inactive

Compound activity (PubChem)
